# Screening data (PubChem)
# Hits are enriched below; roughly 2.6% of the tested compounds scored in any of these assays.
# Gli-Sufu block = antagonists of Gli-Sufu signaling; 0.74% of 340,000 active; inhibition, % at 5 µM; Sufu-KO-LIGHT fibroblasts, Gli luciferase reporter luminescence;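 active = inhibition above about 55%, limit read from the data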;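 also: 0% = DMSO-treated cells and 100% = wells with medium but no cells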
# 697 NFkB inh = inhibitors of the PMA/ionomycin-induced NF-kB reporter in 697 B cells; 697 B-cell NF-kB luciferase reporter, 16 h; AID 435022; 0.33% of 330,000 active; inhibition, % at 4 µM; in the data active = inhibition above about 35%
# Cardio protect = modulators protecting cardiomyocytes from myocardial damage. H9c2 cardiomyocytes, H2O2 injury protection, ATPLite, 2 h. protection from H2O2 cell death, % at 20 µM. 0.63% of 360,000 active;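 active = compounds giving at least 50% protection of heart cells from peroxide-induced death in the single-dose screen, raw or plate-pattern-corrected value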;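 also: 0% = DMSO wells with peroxide and 100% = DMSO wells without peroxide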
# H9c2 TAG inh = inhibitors of triacylglycerol accumulation; H9c2 cells, Nile Red lipid (TAG) fluorescence; cells loaded with 200 µM oleic acid; inhibition, % at 12.5 µM; 0.66% of 230,000 active; AID 651582;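 active = pattern-corrected inhibition of lipid staining of at least 50% with the nuclear-stain viability signal not falling by more than 50%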;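 also: 0% = DMSO wells and 100% = triacsin C control wells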
# COUP-TFII inh = NR2F2 (human) inhibition, primary screen. P24468. HEK293T NGFI-A luciferase reporter, luminescence. inhibition, % at 8.6 µM. 0.7% of 370,000 active;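 active = inhibition above a per-plate cutoff, mean inhibition of test wells between control levels plus 3 SD, cut at about 38% in these data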;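 also: cells cotransfected with COUP-TFII expression vector driving the NGFI-A reporter; 0% = median of COUP-TF2 test wells and 100% = reporter-only cells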
# Target sequence (P24468 whole entry, looked up): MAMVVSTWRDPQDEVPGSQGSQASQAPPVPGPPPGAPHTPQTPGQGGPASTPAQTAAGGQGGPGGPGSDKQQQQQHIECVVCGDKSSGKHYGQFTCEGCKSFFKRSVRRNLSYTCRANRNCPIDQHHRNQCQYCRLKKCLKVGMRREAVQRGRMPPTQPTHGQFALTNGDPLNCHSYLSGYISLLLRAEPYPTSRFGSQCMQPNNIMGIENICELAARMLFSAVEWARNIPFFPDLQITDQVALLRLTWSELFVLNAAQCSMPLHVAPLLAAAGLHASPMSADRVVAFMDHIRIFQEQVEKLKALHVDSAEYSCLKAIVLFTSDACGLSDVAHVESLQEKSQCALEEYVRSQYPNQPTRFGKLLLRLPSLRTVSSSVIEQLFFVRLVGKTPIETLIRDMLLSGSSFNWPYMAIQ
# Jurkat NFkB inh = inhibitors of the PMA/ionomycin-induced NF-kB reporter in Jurkat cells | PMA/ionomycin-induced NF-kB luciferase reporter, luminescence | 0.53% of 330,000 active | AID 435003 | inhibition, % at 4 µM; in the data active = inhibition above about 50%
# Gli-Sufu confirm = confirmation of Gli-SUFU pathway antagonists; inhibition, % at 5 µM; 40% of 2,500 active; shares compounds with Gli-Sufu block; AID 602428; Sufu-KO-LIGHT cells, Gli luciferase reporter, luminescence;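 active = mean inhibition at 5 µM reaching about 45%, limit read from the data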;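 also: plate controls were DMSO-treated cells for no effect and wells lacking cells for full effect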
# Gli cytotox = cytotoxicity counter-screen for Gli-SUFU antagonists; cytotoxicity, % at 5 µM; 32% of 2,500 active; Sufu-KO-LIGHT cells cytotoxicity, ATP luminescence; shares compounds with Gli-Sufu block;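 active = mean cytotoxicity at 5 µM above about 25%, limit read from the data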;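 also: cells exposed to compound overnight for roughly 16 to 18 hours; plate controls were DMSO wells with cells for no effect and medium without cells for full effect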
# Wnt3a counter = inhibits Wnt3a reporter, counter-screen for Gli-SUFU antagonists. shares compounds with Gli-Sufu block. Wnt-LIGHT cells, Wnt3a-driven luciferase reporter, luminescence. inhibition, % at 6.25 µM. 20% of 2,500 active;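 active = mean inhibition above about 25%, limit read from the data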
# * marks the source's active call; other numbers are inactive results; . = no result given.
SMILES,Gli-Sufu block,697 NFkB inh,Cardio protect,H9c2 TAG inh,COUP-TFII inh,Jurkat NFkB inh,Gli-Sufu confirm,Gli cytotox,Wnt3a counter
CCOC(=O)Cn1cc(CN2C(C(=O)OC)CN(C3CC3)CCS2(=O)=O)nn1 (stereo not drawn),.,.,.,.,-3.1,.,.,.,.
Cc1cccc(-c2nc(NCCCN(C)C)c3ccccc3n2)c1,55.0*,-6.9,7.5,19.8,4.2,-15.7,21.3,4.5,-48.9
CCC(C)[C@H]1CN=C(N)N1CCc1cccc2ccccc12 (stereo partly drawn),62.4*,-25.0,-6.4,.,0.4,20.7,66.5*,23.9,7.5
COc1ccc(-c2nnc(SCc3c(F)cccc3F)n2N)cc1,.,.,.,.,-39.7,.,.,.,.
CCc1nc(N)nc(N)c1-c1ccc(N(C)Cc2ccccc2)c([N+](=O)[O-])c1,62.5*,.,-7.8,16.5,10.6,.,49.0*,21.0,16.7
CCCCN1CN2Cc3cc(OC)ccc3C2CS1(=O)=O (stereo not drawn),.,.,.,.,3.2,.,.,.,.
Cc1ccc(-c2cc(C(=O)N/N=C/c3cccnc3)c3ccccc3n2)cc1C,-42.8,-71.5,-10.8,-0.8,-10.6,-13.2,.,.,.
COc1ccc(OC)c(S(=O)(=O)Nc2cc(OC)c(Cl)cc2OC)c1,29.6,7.2,-4.9,.,5.4,15.8,.,.,.
COc1cccc(/C=C/c2ccncc2)c1OC,56.3*,-32.5,-2.4,-12.2,-14.2,-9.9,45.5*,20.7,-1.4
O=C(O)CC(SCC(=O)Nc1ccc(Cl)c(S(=O)(=O)N2CCOCC2)c1)C(=O)O (stereo not drawn),-0.6,16.4,-6.1,9.2,-7.5,9.6,.,.,.
CCn1c(SCc2nc3ccccc3c(=O)[nH]2)nc2ccccc21,56.2*,-0.6,25.2,-0.2,5.2,4.7,13.0,25.5*,-23.5
O=C(Cn1ccc(C(F)(F)F)n1)N/N=C/c1ccc2c(c1)OCO2,58.5*,-16.2,-4.4,-6.9,6.4,-32.4,9.2,21.3,-67.9
CCCCCC(=O)Nc1sc(C)c(C)c1C#N,66.1*,-19.0,-3.5,.,-30.3,-5.0,12.0,1.8,-37.2
CCCCOC(=O)C[N+](C)(C)CCOC1CC2CCC1(C)C2(C)C (stereo not drawn),69.0*,-15.1,-0.4,.,-1.7,2.7,71.9*,37.4*,2.4
CC1CC(C)CN(CCCNC(=O)c2ccc(CS(=O)(=O)Cc3cccc(Cl)c3)o2)C1 (stereo not drawn),54.0,9.8,-2.9,.,-3.0,4.6,25.5,9.2,-32.6
Cc1nccn1-c1ccc(NC(=O)[C@@H](Cc2ccccc2)NC(=O)[C@H]2O[C@@H](n3ccc(=O)[nH]c3=O)[C@H](O)[C@@H]2O)cc1,.,.,.,.,24.5,.,.,.,.
CCN(CC)C(=O)CSc1nnc(-c2ccc(C(C)(C)C)cc2)n1Cc1ccco1,.,.,.,.,23.6,.,.,.,.
CCCC1C(=O)Nc2ccccc2N1C(=O)c1cccc(C)c1 (stereo not drawn),71.4*,6.8,-4.7,.,-4.8,-13.2,15.5,17.4,-0.8
CCCCCCCCNS(=O)(=O)/C=C/c1ccc(OC)cc1CNC(=O)OC(C)(C)C,.,.,.,.,-4.5,.,.,.,.
Cc1ccsc1C(=O)C1CCCN(Cc2cn(C)nc2-c2ccccc2)C1 (stereo not drawn),21.7,2.6,0.6,.,10.6,-3.3,.,.,.
CCCCN(CCCC)c1nc(OC)nc(-n2nnc(C(C)=O)c2C)n1,52.5,-45.6,-13.5,4.6,5.8,0.4,23.4,27.2*,-30.8
C/C(=N\NC(=O)C(c1ccccc1)c1ccccc1)c1ccc(O)cc1,-8.4,-14.5,-0.9,.,4.2,-7.7,.,.,.
O=C(Nc1ccc(F)cc1F)c1csc(-c2ccncc2)n1,-6.2,11.9,2.7,-3.8,-19.4,-4.7,.,.,.
Cc1ccc(NC(=S)Nc2cc(C(=O)O)ccc2N2CC3CC(C2)c2cccc(=O)n2C3)cc1C (stereo not drawn),79.0*,4.7,-2.8,-14.6,-4.8,0.3,-3.9,21.6,-6.8
Cc1cn2c(-c3ccncc3)nnc2s1,54.0,16.4,7.6,5.6,12.3,9.2,24.1,20.7,7.1
SMILES,Gli-Sufu block,697 NFkB inh,Cardio protect,H9c2 TAG inh,COUP-TFII inh,Jurkat NFkB inh,Gli-Sufu confirm,Gli cytotox,Wnt3a counter
CN(c1ccccc1C(N)=O)S(=O)(=O)c1ccccc1,51.7,-12.6,4.6,-8.9,12.1,0.6,12.5,8.6,19.1
C#CCNC(=O)C[C@H]1C(=O)N(Cc2ccc(OC)cc2)C2=CCCC[C@@]21C(=O)OCC,.,.,.,.,-42.9,.,.,.,.
CC1CCCN(c2cccc3c2S(=O)(=O)N([C@H](C)c2ccccc2)C[C@@H](COCc2ccccc2)O3)C1 (stereo partly drawn),.,.,.,.,12.5,.,.,.,.
O=C(N/N=C/c1cc(Cl)ccc1O)C(=O)Nc1ccccc1OC(F)(F)C(F)F,55.0*,.,41.2,.,17.6,.,64.3*,46.4*,64.3*
CC(C)C[C@H]1CN=C(N(C)C)N1CCCCc1ccccc1,60.5*,-35.6,-26.3,-9.2,-1.7,22.9,62.0*,24.4,23.3
Cc1ccccc1NC(=O)[C@H]1CC(=O)O[C@@H]1c1ccccc1,.,.,.,.,1.7,.,.,.,.
O=C(OC12CCCN(C1)/C(=C/c1ccc(Cl)cc1)C2)c1ccno1 (stereo not drawn),.,.,.,.,-2.5,.,.,.,.
Nn1c(SCC(=O)NC2CCS(=O)(=O)C2)nc2scc(-c3ccccc3)c2c1=O (stereo not drawn),50.0,4.8,1.9,18.4,-24.3,-3.6,22.8,-4.8,1.4
CCOC(=O)N1CCN(C(=O)C[C@H]2C[C@@]3(C(=O)OC)C(=C[C@H](C4CCCC4)O[C@@H]3C)N(Cc3cccc4ccccc34)C2=O)CC1,.,.,.,.,-0.3,.,.,.,.
Cc1cccc(-c2cc3nc4c(c(N5CCOCC5)n3n2)CCCC4)c1,-78.9,-235.4,-1.3,.,-29.1,-90.0,.,.,.
C[C@@H]1CCN(C2CC2)S(=O)(=O)c2ccc(N3CCC[C@@H]3CO)cc2O1,.,.,.,.,-6.0,.,.,.,.
Nc1ccc(N=Nc2ccc(O)cc2)c(N)n1,60.3*,.,-8.8,13.8,-6.9,.,39.3,25.8*,-205.6
O=C(CN1CCSCC1)c1c[nH]c2ccccc12,99.2*,7.4,4.5,-14.3,-4.2,-2.7,22.1,8.9,-34.1
COCCNC(=O)c1c(N)[nH]c(C(=O)c2ccc(Br)cc2)c1-c1c(OC)ccc2ccccc12,.,.,.,.,3.9,.,.,.,.
Cc1nc2ccccc2cc1OCc1ccccc1,26.1,-40.8,-11.6,.,23.7,18.6,.,.,.
CCOc1ccccc1OCC(=O)Nc1nnc(C)s1,94.5*,-8.3,-3.8,.,8.5,-12.9,21.4,-7.4,8.6
O=C(O)Cn1c(-c2ccccc2)nc2ccccc21,95.8*,-1.0,11.4,-0.1,8.3,3.6,28.8,7.6,4.5
